# Counter-ions that a name gives are not always drawn. Hit rate of the full screen: of about 2,100 compounds, about 180 (8.6%) showed an effect of 50% or more. The sample as a whole holds a higher share of strong results than the screen did.
# Test system: MOLM1 and UCSD/AML1 (averaged)
# Assay: cell viability relative to DMSO control (POC); higher = less growth inhibition
# Conditions: 1 µM; 72 h
# Description: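 Primary viability screen in the 3q26 EVI1-high AML cell lines MOLM1 and UCSD/AML1 (1.5e3 cells/well, 384-well), compounds at 1 uM for 72 h. ATP CellTiter-Glo read-out given as percent of viable cells over DMSO control (POC), averaged over duplicates. DMSO was the negative control and 5 uM etoposide the positive control. This mapping covers the MicroSource Spectrum and Selleck anticancer libraries (drug names).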
row,SMILES,cell viability
1,O=c1cc(-c2cccc3c2Sc2ccccc2S3)oc(N2CCOCC2)c1,69.4%
2,O=C(O)CCCCCCCCCCCC[C@@H]1C=CCC1,93.9%
3,CS(=O)(=O)CCCCN=C=S,84.4%
4,COc1ccc(-c2oc3cc(OC)c(OC)c(OC)c3c(=O)c2OC)cc1OC,101%
5,CC(=O)OCC(=O)[C@@]1(O)CCC2C3CCC4=CC(=O)C=C[C@]4(C)[C@@]3(F)[C@@H](O)C[C@@]21C (some centres not stated),78.1%
6,N#CCNC(=O)c1ccc(-c2ccnc(Nc3ccc(N4CCOCC4)cc3)n2)cc1 [Momelotinib (CYT387)],51.4%
7,Cc1nc(N)sc1-c1ccnc(Nc2ccc(N3CCOCC3)cc2)n1,46.7%
8,O=C(O)c1ccccc1,98.9%
9,CC(CCC(=O)O)[C@H]1CCC2C3C[C@H](O)[C@@H]4C[C@H](O)CC[C@]4(C)C3CC[C@@]21C (stereo partly drawn) [alpha-HYDROXYDEOXYCHOLIC ACID],107%
10,CC(C)(C)c1cnc(CSc2cnc(NC(=O)C3CCNCC3)s2)o1,2.81%
11,Cc1cc(/C=C/c2ccc3cc(N(C)C)ccc3[n+]2C)c(C)n1-c1ccccc1,29.3%
12,C[C@@H]1CC[C@@]23CCC4(C)[C@@](C=CC5[C@@]6(C)CC[C@H](O)C(C)(C)C6CC[C@]54C)(OC2=O)C3[C@H]1C (some centres not stated),90.8%
13,C=C1C(=O)[C@]23[C@H](CC[C@@H]1[C@@H]2O)[C@]12CO[C@@]3(O)[C@H](O)[C@H]1C(C)(C)CC[C@@H]2O,94.3%
14,CC1(C)CC2C1CCC1(C)OC2(C)CCC1O (configuration not stated),91.4%
15,CC(C)=CCC/C(C)=C/COc1ccc2ccc(=O)oc2c1,92.6%
16,CC(C)(C)NCC(O)c1ccc(O)c(CO)c1 (racemic),93.2%
17,O=C(O)c1cc2cc(Cl)ccc2[nH]1,98.1%
18,O=C1c2c(O)ccc(O)c2C(=O)c2c(NCCNCCO)ccc(NCCNCCO)c21 [Mitoxantrone Hydrochloride],2.15%
19,O=C1c2c(O)cccc2Cc2cccc(O)c21,102%
20,O=C1c2c(O)ccc(O)c2C(=O)c2c(NCCNCCO)ccc(NCCNCCO)c21,8.27%
21,O=C1c2cccc(O)c2C(=O)c2c(O)cccc21,104%

row,SMILES,cell viability
1,NCCOB(c1ccccc1)c1ccccc1,117%
2,CC(C)CCC[C@@H](C)[C@H]1CC[C@H]2[C@@H]3CC(=O)[C@H]4C[C@@H](O)CC[C@]4(C)[C@H]3CC[C@]12C [5alpha-CHOLESTAN-3beta-OL-6-ONE],107%
3,Cc1ccc(C(=O)N(CCCN)[C@@H](c2oc3cc(Cl)ccc3c(=O)c2Cc2ccccc2)C(C)C)cc1,13.4%
4,Cc1ccc(C(=O)N(CCCN)[C@@H](c2nc3cc(Cl)ccc3c(=O)n2Cc2ccccc2)C(C)C)cc1,15.3%
5,CC(=O)O[C@@H]1C[C@H]2C(C)(C)C(=O)CC[C@]2(C)[C@H]2CC[C@@]3(C)[C@H](c4ccoc4)OC(=O)[C@H]4O[C@]43[C@@]21C,100%
6,CNC(=O)c1ccc(N2C(=S)N(c3ccc(C#N)c(C(F)(F)F)c3)C(=O)C2(C)C)cc1F [MDV3100 (Enzalutamide)],102%
7,CC(C)CC(NC(=O)[C@H](C)N)C(=O)O (mixture of isomers),105%
8,COc1cc(C)c(C(=O)Oc2cc(C)c(C(=O)O)c(O)c2C)c(OC)c1C,109%
9,CNS(=O)(=O)c1ccc(NC(=O)c2ccccc2C(=O)O)cc1,110%
10,Nc1nc(=O)c2[nH]c(=O)cnc2[nH]1,112%
11,C[C@]12CCC(=O)C=C1C=C[C@@H]1[C@@H]2CC[C@@]2(C)[C@H]1CC[C@@]21CCC(=O)O1,83.2%
12,CN1CCC(CNc2ccc3ncc(-c4cccc(OC(F)(F)F)c4)n3n2)CC1 [SGI-1776 free base],80%
13,O=c1c(O)cc([C@H]2Oc3cc(O)cc(O)c3C[C@H]2O)cc2c([C@H]3Oc4cc(O)cc(O)c4C[C@H]3O)cc(O)c(O)c12,104%
14,CN1CCN(CCOc2cc(OC3CCOCC3)c3c(Nc4c(Cl)ccc5c4OCO5)ncnc3c2)CC1 [Saracatinib (AZD0530)],47.7%
15,C=CC(=O)N1CCC[C@@H](n2nc(-c3ccc(Oc4ccccc4)cc3)c3c(N)ncnc32)C1,60.3%
16,Cc1ccc2c(c1)CC[C@H]1CC(=O)CC[C@]21C,104%
17,CC(=O)N1CCCC1C(=O)O (configuration not stated),108%
18,CN(N=O)C(=O)N[C@@H](C=O)[C@@H](O)[C@H](O)[C@H](O)CO [Streptozotocin (Zanosar)],37.4%
19,CC(=O)N[C@@H](C=O)[C@@H](O)[C@H](O)[C@H](O)CO,107%
20,O=C[C@H](O)[C@@H](O)[C@H](O)CO,121%
21,CC(=O)O[C@H]1CC[C@]2(C)[C@H]3CC=C4[C@@H]5CC(C)(C)CC[C@]5(C(=O)O)CC[C@@]4(C)[C@]3(C)CC[C@H]2C1(C)C,102%
